Source: PubChem BioAssay
Compounds with a hit are over-represented: about 7.3% of the library has one in this group of screens.
NPC1 promoter act = qHTS Assay for NPC1 Promoter Activators | Huh7 NPC1 promoter luciferase reporter, 24 h | Potency, µM (doses to about 9.22 µM), for inactives: at the highest dose activation, most hits filed as activators | actives 2.4% (n = 320,000); note: % of control where 0% means no effect; nearly all actives have a fitted effect of over 60% in size
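Stably transfected Huh7 (NPC1 promoter→luciferase), 1500 cells/well in Opti-MEM + 10% FBS, 2 h settle, then compound 24 h at 37 °C. Luminescence after 10 min with Amplite reagent.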
ELG1 genotox = qHTS screen for small molecules that induce genotoxicity in human embryonic kidney (HEK293T) cells expressing luciferase-tagged ELG1; Potency, µM (doses to about 46 µM), without a hit: at the top dose activity change, positive = activation, usual class: activators; actives 1.3% (n = 330,000); AID 504466, 2011; HEK293T ELG1-luciferase reporter, luminescence, 16 h; note: % of control where 0% means no effect; nearly all actives have a fitted effect of over 60% in size
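After overnight (16 hr) compound treatment at 37 °C, ELG1-luciferase HEK293T cells were lysed with ONE-Glo; luminescence quantified 30 min later at room temperature.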
Rab9 promoter act = qHTS Assay for Rab9 Promoter Activators | Huh7 Rab9 promoter-luciferase reporter, luminescence, 24 h | Potency, µM (top dose mostly 9.22 µM), for the others: top-dose activation, negative = inhibition, usual class: activators | AID 485297, 2010 | actives 2.8% (n = 320,000); note: % of control where 0% means no effect; nearly all actives have a fitted effect of over 60% in size
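Quantitative HTS format; Huh7 Rab9-luciferase reporter cells (1500/well) receive compound 2 h post-plating, incubate 24 h at 37 °C, then get luciferase reagent for 10 min before luminescence reading.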
FLuc modulator = qHTS profiling assay for firefly luciferase inhibitor/activator using purifed enzyme and Km concentrations of substrates (counterscreen for miR-21 project); Potency, µM (titrated, usually from 57.5 µM), without a hit: at the highest dose activity change, negative = inhibition, actives largely listed as inhibitors; purified FLuc, Km substrates, luminescence inhibition; actives 6.9% (n = 360,000); Luciferin 4-monooxygenase (Photinus pyralis), P08659;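 note: plate controls were vehicle for no effect and reference inhibitor for full effect; nearly all actives have a fitted effect of over 55% in size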
Target sequence (P08659 whole entry, looked up): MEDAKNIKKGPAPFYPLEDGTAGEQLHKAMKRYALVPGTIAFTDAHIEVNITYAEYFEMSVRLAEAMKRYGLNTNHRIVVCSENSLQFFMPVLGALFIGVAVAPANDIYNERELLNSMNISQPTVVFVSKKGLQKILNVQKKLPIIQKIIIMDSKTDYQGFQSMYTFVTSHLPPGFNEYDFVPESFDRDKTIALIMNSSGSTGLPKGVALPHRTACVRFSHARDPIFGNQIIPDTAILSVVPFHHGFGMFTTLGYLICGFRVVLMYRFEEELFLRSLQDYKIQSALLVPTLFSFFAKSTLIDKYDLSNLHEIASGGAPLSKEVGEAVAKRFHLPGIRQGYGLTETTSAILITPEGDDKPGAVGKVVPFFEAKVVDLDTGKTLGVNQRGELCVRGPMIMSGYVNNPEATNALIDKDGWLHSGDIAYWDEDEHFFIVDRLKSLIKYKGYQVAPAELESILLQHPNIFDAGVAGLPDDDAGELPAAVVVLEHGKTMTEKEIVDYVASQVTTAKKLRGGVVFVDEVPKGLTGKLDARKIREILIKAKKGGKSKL
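Purified P. pyralis luciferase, 10 nM final, with Km-level 10 uM D-luciferin and 10 uM ATP in 50 mM Tris acetate pH 7.5, 10 mM Mg acetate, 0.01% Tween-20, 0.05% BSA; 6-point qHTS titration about 60 µM downward; luminescence read.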
SMN2 splice enh = qHTS Assay for Enhancers of SMN2 Splice Variant Expression. Potency, µM (doses to about 46.1 µM), without a hit: at the highest dose activity change, positive = activation, most hits filed as activators. AID 1458, 2008. HEK293 SMN2-luciferase splicing reporter, luminescence, 30-36 h. actives 2.8% (n = 210,000); note: % of control where 0% means no effect; nearly all actives have a fitted effect of over 55% in size
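qHTS luciferase splicing reporter: luminescence rises when SMN2 exon 7 is included in transfected HEK293 cells. Compound exposure lasted 30-36 h at 37C, with 4.5 mM final sodium butyrate as control, followed by a ONE-Glo read.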
uPA surface inh = qHTS for Inhibitors of Cell Surface uPA Generation | actives 0.31% (n = 330,000) | cell surface uPA generation assay, qHTS | Potency, µM (highest dose often 38.3 µM), without a hit: top-dose activity change, negative = inhibition, most hits filed as inhibitors; active = well fitted inhibition curve with a large enough effect; inconclusive = small, poorly fitted or top-dose-only effect; inactive = no such curve, though single readings can be large or run the other way; tested in mouse RAW 264.7 cells; note: % is set by controls: 0 for no effect and ±100 for the full control effect; nearly all actives have a fitted effect of over 55% in size
Numbers without * were called inactive; ? = inconclusive; / = no result given; [ ] = remark or other dose. Unless noted, calls come from the whole dose curve; as a rule, active = well fitted curve in the direction sought with a large enough effect; inconclusive = small, poorly fitted or top-dose-only effect, or another doubt; inactive = no such curve, though single readings can be large; an effect the other way counts as inactive or inconclusive. Potency is the fitted concentration of half-maximal effect.

SMILES	NPC1 promoter act	ELG1 genotox	Rab9 promoter act	FLuc modulator	SMN2 splice enh	uPA surface inh
COCC(=O)N1CCC[C@@]2(CCN(c3ccccn3)C2)C1	/	/	/	/	9%	/
O=C(NC1CCCCCC1)c1cccc(N2CCCC2=O)c1	3.5µM*	?	2.2µM*	15µM*	7.1µM*	-4%
COc1cc2ccccc2cc1C(=O)Nc1nccs1	3.2µM*	12%	?	8.5µM*	/	?
Cc1nc(C)c(-c2ccc(SCc3ccccc3C)nn2)s1	19%	10%	25%	13µM*	/	14%
O=C(CSc1ccc(F)cc1)Nc1ccc(Br)cc1	?	?	2.8µM*	13µM*	?	-6%
Nc1ccc2oc(=O)c(-c3ccccc3)cc2c1	?	?	19%	?	/	-4%
COc1ccc(-c2nn(-c3ccccc3)cc2CO)cc1	3%	?	?	?	-44%	9%
Cc1nc(CSc2nsc(/C=C/N(C)C)c2C#N)cs1	-15%	1%	13%	24µM*	-4%	5%
O=c1oc(-c2ccco2)nc2ccccc12	-11%	1%	3%	?	9%	2%
CCOC(=O)c1ccc(NC(=O)N2CC3CCCN3c3ccccc32)cc1 (configuration not stated)	/	/	/	-1%	/	/
Cc1ccc(-c2nnc(-c3ccccc3)o2)cc1	3.2µM*	?	1.4µM*	2.7µM*	2.8µM*	-5%
O=C(Nc1nc2c(s1)CN(Cc1ccccc1)CC2)C1CCCC1	15%	4%	?	-19%	20%	2%
CCOc1ccc(NC(=O)CSc2nc3ccsc3c(=O)n2C(C)CC)cc1 (configuration not stated)	/	/	/	3%	/	/
O=C1NNC(c2ccccc2)=N/C1=C\c1ccccc1	18%	-1%	-3%	0%	/	16%
O=C(O)c1ccc2c(=O)[nH]c(CCl)nc2c1	-4%	2%	-7%	4%	3%	-7%
CN(CC1COc2ccccc2O1)C(=O)c1ccc(N(C)C)cc1 (configuration not stated)	18%	4%	15%	-13%	-12%	28%
Cc1sc2nc3n(c(=O)c2c1C)Cc1ccccc1-3	26%	?	?	3.8µM*	14µM*	/
O=C(CCNC(=O)c1ccccc1Cl)Nc1nc2ccccc2s1	?	?	?	?	/	-4%
CC(=O)c1ccc(COC(=O)c2cc3ccccc3oc2=O)cc1	-2%	17%	6%	17µM*	/	6%
CCOc1ccc(C(=O)COC(=O)c2cccc(-n3cnnn3)c2)cc1	?	23%	?	2.7µM*	/	-1%
COc1ccccc1OCCNC(=O)c1ccc(Br)cc1	?	?	0%[1.84 µM]	24µM*	/	-5%
COc1ccc2ccccc2c1/C=N\NC(=O)c1ccc(C)s1	3%	1%	-1%	12µM*	/	-2%
CCCOc1ccc(NC(=O)CC2C(=O)N(c3ccccc3)C(=O)N2CCC(C)C)cc1 (configuration not stated)	/	/	/	-8%	/	/
CCC(=O)NCc1csc(-c2cccs2)n1	20%	10%	?	-8%	/	-9%
c1ccc(SCc2nc(-c3ccccn3)no2)cc1	3.5µM*	18µM*	?	17µM*	11µM*	-2%
